Experimental data as given in ChEMBL document CHEMBL3988442, “University of Dundee, Small-Polar-MMV Screening Library” (2021).
The whole screen tested about 48,000 compounds, of which about 13,000 (27%) showed an effect of 50% or more. Some of the results follow.

These compounds were tested on Wolbachia pipientis (assay: Anti-Wolbachia Cell-Based Screen). Conditions: 5 µM.
Format: functional
Parameters: scale not given: in the data most compounds retested in dose-response had high values

Row | SMILES | Percent Effect [%]
1 | Cc1cc(NC(=O)C(C)Nc2cccc(COCc3ccco3)c2)no1 (configuration not stated) | 96.95
2 | O=C(c1cnc2c(c1)CCC2)N1CCCC(CO)(CC2CC2)C1 (configuration not stated) | -2.632
3 | COCc1noc(C2(c3cccc(Cl)c3)CCOCC2)n1 | -3.313
4 | CC(C)CSCCN1CCN(S(C)(=O)=O)CC1 | 87.34
5 | Cc1nc(C2CCCN(C(=O)C(C)(C)n3cc(Cl)cn3)C2)no1 (configuration not stated) | -4.996
6 | CNC(=O)c1cccnc1N1CCN(C/C=C/c2ccccc2)CC1 | 6.453
7 | O=C1CC(N(C(=O)c2ccc(Oc3ccccc3)cc2)C2CC2)C(=O)N1 (configuration not stated) | -10.84
8 | Cc1cnc(-c2nc(C3CCN(Cc4ccccc4Cl)CC3)no2)cn1 | 142.3
9 | COc1ccc2c(ccn2CCC(=O)/N=c2\[nH]nc(C3CCCO3)s2)c1 (configuration not stated) | 126.4
10 | CC(C)NC(=O)N1CC[C@@H](N(C)C)[C@@H]1Cc1ccncc1.O=C(O)C(F)(F)F.O=C(O)C(F)(F)F | -7.431
11 | O=C(O)C(F)(F)F.O=C(c1cnccn1)N1CCN2C[C@H](Oc3cccc(F)c3)C[C@H]2C1 | 8.036
12 | CC1CN(C)CCN1C(=O)c1cccn1Cc1cccnc1 (configuration not stated) | 1.342
13 | O=C(c1cc(C2CC2)on1)N1CCC(Oc2ncccc2Br)CC1 | 12.65
14 | CC(C)N1CCC2(CCCN(Cc3ccc(F)cc3)C2=O)C1 (configuration not stated) | -24.02
15 | O=C(NCCc1csc(-c2cnccn2)n1)c1cnn[nH]1 | -5.851
16 | COc1ccccc1C1(C(=O)N2CCN(CC(C)O)CC2)CC1 (configuration not stated) | -12.51
17 | CN(CCCn1cnc2c(N)ncnc21)Cc1ccccc1 | 86.6
18 | CSCC[C@@H](CO)Nc1ccc(-c2nc(-c3ccccc3C)no2)cn1 | 8.283
19 | Cc1ccc(C2NC(=O)c3cc(C(C)C)sc3N2)cc1 (configuration not stated) | 93.7

Row | SMILES | Percent Effect [%]
20 | O=C1C(N2CC[C@@H](O)C2)CCCN1Cc1cccc(C(F)(F)F)c1 (some centres not stated) | 107.1
21 | CN(C)CCNC(=O)CNC(=O)N1CCc2c([nH]c3ccc(Cl)cc23)C1 | 31.1
22 | CC(C)S(=O)(=O)CC(=O)N1CCCC(n2ccnc2)C1 (configuration not stated) | 0.06667
23 | N#Cc1ccccc1N1CC2(CCCCN2CC2CC2)CC1=O.O=C(O)C(F)(F)F (configuration not stated) | -5.23
24 | Cc1ccc(NC2CCN(C(=O)COC3CCCC3)CC2)nn1 | 70.65
25 | O=C(c1ccc(Cl)c(Cl)c1)N1CCCCC1C1OCCO1 (configuration not stated) | 4.358
26 | O=C(NCc1ccccc1OCCO)Nc1ccc2c(c1)CCC2 | 17.01
27 | Cc1csc(C2(NC(=O)NCCN3CCOCC3)CCCC2)n1 | -11.69
28 | Cn1ccnc1CN1CCN(c2ncnc3ccsc23)CC1 | 8.989
29 | COCC1CC2(CCN(CC3CC3)CC2)CN1Cc1csc(C)n1.O=C(O)C(F)(F)F.O=C(O)C(F)(F)F (configuration not stated) | 2.06
30 | CCNC(=O)[C@@H]1CCCN1[C@@H](C(=O)NC)c1ccccc1.Cl | 1.454
31 | Cn1cccc1C(=O)N1CCN(CC2CC2)c2ncccc2C1 | -25.73
32 | Cc1ccccc1-n1cc(-c2ccnc(N3CCCC(CN)C3)n2)cn1 (configuration not stated) | 108.9
33 | COCCNS(=O)(=O)c1cccc2c1CN(C(=O)c1ccccc1)CC2 | 14.65
34 | OC1CCN(c2ccccc2NCc2nc(-c3cccs3)no2)CC1 | 8.395
35 | CCC(O)CNC(=O)C1(N(C)Cc2ccccc2)Cc2ccccc2C1 (configuration not stated) | -9.431
36 | CNS(=O)(=O)c1cccc(C(C)NCc2ccc(C)c(C)c2)c1 (configuration not stated) | -2.241
37 | Cn1ccc2ccc(C(=O)N3CCC[C@H]3C(=O)N3CCOCC3)cc21 | 12.68
